The record followed here is PubChem BioAssay.

Assay [1] in a line: Her2 expression decrease, cell viability multiplex – SKBR3 breast tumor cells, AlphaScreen, ATP viability, primary screen (AID 461).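 For Her2 level: lower value means less Her2 protein in the cells.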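 For viability: percent of carrier control wells set as 100% viability.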 As to conditions: SKBR3 Her2 protein level, 18-24 h, measured here: SKBR3 viability, ATP luminescence, at 10 µM.
Assay [2] concerns the target Receptor tyrosine-protein kinase erbB-2 (Homo sapiens) (UniProt P04626). Described as above. As to conditions: 18-24 h, at 10 µM, stronger effect = lower value.
Assay [3] is described as follows: reduced viability of SK-BR-3 breast cancer cells – cell-based, 24 h, human, pilot screen (AID 572;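 active = viability at or below 10% of carrier control in both of two separate runs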;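 note: compound exposure lasted between 18 and 24 h rather than exactly 24 h; 100% = carrier-treated control wells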). As to conditions: SK-BR-3 viability, CellTiter-Glo luminescence, at 10 µM, stronger effect = lower value.
Assay [4] can be described thus: HUVEC growth inhibition – cell-based, human, primary screen (AID 575;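 active = viability at or below 30% in both replicate assays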;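 note: 100% = median of untreated cell wells with 0.1% DMSO on each plate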). As to conditions: HUVEC proliferation, CellTiter-Glo luminescence, 72 h; at 10 µM; stronger effect = lower value.
The nature of assay [5]: MRP1 drug-resistance reversers in H69AR cells – cell-based, doxorubicin co-treatment, pilot screen (AID 601;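 active = viability loss from added drug above about 55%, and viability with drug at most 40%, in both replicates, limit read from the data, passing the limit was not always enough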). As to conditions: CellTiter-Glo, 72 h, at 10 µM; for differential viability (reversal): stronger effect = higher value. (In ATP-based viability assays light output follows the ATP content of the culture.)
A short description of assay [6]: yeast transport mutant growth inhibition pilot in 384-well plates, post-Golgi transport modulator project (AID 636; in the data active = inhibition above about 31%). As to conditions: absorbance 615 nm, about 18 h, stronger effect = higher value.
A short description of assay [7]: growth suppression of yeast trafficking mutant, preliminary HTS, modulators of trafficking downstream of Golgi apparatus project, 1536-format plate, OD 615 nm (AID 637; in the data active = inhibition above about 30%). As to conditions: yeast transport mutant growth, absorbance 615 nm, 18 h; stronger effect = higher value.
Setting [8] is: H69AR cells + 2 uM doxorubicin, measured here: viability with 2 uM doxorubicin, stronger effect = lower value.
Where [9] appears, read: H69AR cells, compound alone cytotoxicity.

Active and inactive are the calls of the source.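 Rule for the calls, unless noted: active = Her2 level under about 52% in both replicate screens, with viability over 70% of control (limit read from the data); inconclusive = Her2 under the limit in one screen only, or viability under 70%; inactive = Her2 level above the set limit.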

Chain of Receptor tyrosine-protein kinase erbB-2 (Homo sapiens) (P04626 whole entry, looked up): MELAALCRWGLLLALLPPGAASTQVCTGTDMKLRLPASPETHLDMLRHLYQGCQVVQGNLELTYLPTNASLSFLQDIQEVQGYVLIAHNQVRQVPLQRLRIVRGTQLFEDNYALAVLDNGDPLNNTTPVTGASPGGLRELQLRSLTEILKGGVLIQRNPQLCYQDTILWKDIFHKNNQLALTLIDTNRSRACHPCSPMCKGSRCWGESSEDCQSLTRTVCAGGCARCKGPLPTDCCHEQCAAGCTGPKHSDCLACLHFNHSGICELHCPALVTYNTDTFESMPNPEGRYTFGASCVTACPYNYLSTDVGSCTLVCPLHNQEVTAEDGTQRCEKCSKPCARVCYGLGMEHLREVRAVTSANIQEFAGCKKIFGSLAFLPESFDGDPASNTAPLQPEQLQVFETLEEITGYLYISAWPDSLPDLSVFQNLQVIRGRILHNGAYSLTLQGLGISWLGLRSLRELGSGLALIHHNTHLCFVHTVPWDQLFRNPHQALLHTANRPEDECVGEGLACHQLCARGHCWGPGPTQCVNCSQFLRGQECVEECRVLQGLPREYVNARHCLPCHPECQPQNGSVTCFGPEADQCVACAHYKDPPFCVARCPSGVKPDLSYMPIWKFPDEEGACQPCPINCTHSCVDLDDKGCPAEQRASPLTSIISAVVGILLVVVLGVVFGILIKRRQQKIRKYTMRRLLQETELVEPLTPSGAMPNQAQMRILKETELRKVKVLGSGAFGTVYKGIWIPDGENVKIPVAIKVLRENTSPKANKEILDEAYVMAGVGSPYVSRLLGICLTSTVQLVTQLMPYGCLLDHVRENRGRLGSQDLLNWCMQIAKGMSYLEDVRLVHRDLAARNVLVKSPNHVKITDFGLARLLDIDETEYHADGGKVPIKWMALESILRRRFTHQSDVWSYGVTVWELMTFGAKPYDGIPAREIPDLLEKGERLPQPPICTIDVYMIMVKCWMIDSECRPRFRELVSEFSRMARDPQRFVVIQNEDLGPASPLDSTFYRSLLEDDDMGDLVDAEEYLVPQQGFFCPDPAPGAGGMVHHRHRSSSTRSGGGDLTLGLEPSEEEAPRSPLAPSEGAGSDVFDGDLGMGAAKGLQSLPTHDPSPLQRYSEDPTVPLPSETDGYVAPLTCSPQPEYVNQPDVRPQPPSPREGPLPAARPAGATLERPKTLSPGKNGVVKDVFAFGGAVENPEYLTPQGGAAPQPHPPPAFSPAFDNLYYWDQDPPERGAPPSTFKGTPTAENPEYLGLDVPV

As a reminder, the viability is a read-out of living cells in per cent, often relative to untreated cells. As usually defined, the inhibition is the change of the read-out against control, counted positive when it falls. With `Cc1ccc(/C=c2\s/c(=C(/C#N)C(=O)N3CCCC3)n(Cc3ccco3)c2=O)s1`, the viability was 87.5% in assay [1]; 87.5% (inactive) in assay [3]; 59.3% (inactive) in assay [4]; 28.1% in assay [5] (setting [8]); 43.9% in assay [5] (setting [9]). Moreover, the Her2 level in assay [2] was 79% (inactive). Also, the differential viability (reversal) in assay [5] (H69AR cells + 2 uM doxorubicin) was 15.8% (inactive). Besides, the results for the inhibition in assay [6] and in assay [7] were -1.95% (inactive) and 1.9% (inactive), respectively.
As to `CCCc1cc(-c2n[nH]c(C)c2-c2ccc(C(=O)OCC)o2)c(O)cc1O`, the viability in assay [1] is 78%; in assay [3], 78% (inactive); in assay [4] it was 39.4% (inactive); in assay [5] (setting [8]), 38.2%; in assay [5] (setting [9]), 28%. For the same compound, in assay [2], the Her2 level is 72% (inactive). The differential viability (reversal) in assay [5] (H69AR cells + 2 uM doxorubicin) is -10.2% (inactive). Further, the inhibition in assay [6] was -4.74% (inactive); in assay [7] it was 1.45% (inactive).
`CCCc1nc2ccccc2c(=O)n1NC(=O)c1c(O)c2cccc3c2n(c1=O)CCC3`: the viability in assay [1] was 113%; in assay [3] it was 113% (inactive); in assay [4], 83.5% (inactive); in assay [5] (setting [8]) it was 72.1%; in assay [5] (setting [9]) it was 66%. The Her2 level in assay [2] is 87.5% (inactive). Further, the differential viability (reversal) in assay [5] (H69AR cells + 2 uM doxorubicin) was -6.06% (inactive). Moreover, the inhibition in assay [6] was -5.2% (inactive); in assay [7] it was 14.1% (inactive).
Turning to `CCOC(=O)c1oc2ccccc2c1NC(=O)c1cccc(OC)c1OC`, the viability was 96.5% in assay [1]; 96.5% (inactive) in assay [3]; 51% (inactive) in assay [4]; 88.2% in assay [5] (setting [8]); 19.6% in assay [5] (setting [9]). Also, in assay [2], the Her2 level was 100% (inactive). Besides, the differential viability (reversal) in assay [5] (H69AR cells + 2 uM doxorubicin) was -68.6% (inactive). Further, the results for the inhibition in assay [6] and in assay [7] were -2.99% (inactive) and -2.22% (inactive), respectively.
`Cc1ccc2c(C)nc(Nc3nc(CSc4nnnn4-c4ccccc4)cc(=O)[nH]3)nc2c1`: the viability in assay [1] is 98%; in assay [3] it was 98% (inactive); in assay [4] it was 48.6% (inactive); in assay [5] (setting [8]) it was 78%; in assay [5] (setting [9]) it was 50.7%. Also, in assay [2], the Her2 level is 80% (inactive). Besides, the differential viability (reversal) in assay [5] (H69AR cells + 2 uM doxorubicin) was -27.3% (inactive). Moreover, the inhibition was -5.47% (inactive) in assay [6] and 1.31% (inactive) in assay [7].
On to `Cc1c(C(=O)NC2CCCc3ccccc32)oc2ccc(S(=O)(=O)N3CCOCC3)cc12` (centres undefined), for which the viability in assay [1] was 94.5%; in assay [3], 94.5% (inactive); in assay [4], 84.9% (inactive); in assay [5] (setting [8]), 50.7%; in assay [5] (setting [9]) it was 52.2%. Moreover, the Her2 level in assay [2] is 89.5% (inactive). For the same compound, in assay [5] (H69AR cells + 2 uM doxorubicin), the differential viability (reversal) is 1.53% (inactive). For the same compound, the inhibition is -2% (inactive) in assay [6] and 1.29% (inactive) in assay [7].
Regarding `Cc1nc2ccccc2c(=O)n1NC(=O)c1c(O)c2c(n(CC(C)C)c1=O)CCCC2`, the viability in assay [1] was 88.5%; in assay [3] it was 88.5% (inactive); in assay [4], 92% (inactive); in assay [5] (setting [8]) it was 66.3%; in assay [5] (setting [9]), 49.1%. Also, the Her2 level in assay [2] was 73.5% (inactive). Besides, the differential viability (reversal) in assay [5] (H69AR cells + 2 uM doxorubicin) was -17.2% (inactive). Moreover, the inhibition in assay [6] is -1.84% (inactive); in assay [7], 9.35% (inactive).
In the case of `Cc1ccc(C)c(-c2nc3ccc(N)cc3[nH]2)c1`, the viability in assay [1] is 122%; in assay [3] it was 122% (inactive); in assay [4] it was 68.3% (inactive); in assay [5] (setting [8]), 68.3%; in assay [5] (setting [9]), 52.8%. Further, the Her2 level in assay [2] is 101% (inactive). In addition, the differential viability (reversal) in assay [5] (H69AR cells + 2 uM doxorubicin) is -15.6% (inactive). Further, the inhibition is -6.35% (inactive) in assay [6] and 5.67% (inactive) in assay [7].
Regarding `Cc1ccc(CNC(=O)c2coc(=O)c3ccccc23)o1`, the viability in assay [1] was 93.5%; in assay [3], 93.5% (inactive); in assay [4] it was 81.8% (inactive); in assay [5] (setting [8]) it was 67%; in assay [5] (setting [9]), 42.4%. Also, the Her2 level in assay [2] is 81% (inactive). The differential viability (reversal) in assay [5] (H69AR cells + 2 uM doxorubicin) is -24.6% (inactive). In addition, the inhibition is -0.53% (inactive) in assay [6] and -5.82% (inactive) in assay [7].
As to `O=C(Nc1ccc(F)cc1)N(Cc1ccco1)Cc1cc2cc3c(cc2[nH]c1=O)OCO3`, the viability was 86.5% in assay [1]; 86.5% (inactive) in assay [3]; 58.7% (inactive) in assay [4]; 19.6% in assay [5] (setting [8]); 55% in assay [5] (setting [9]). The Her2 level in assay [2] was 90.5% (inactive). For the same compound, in assay [5] (H69AR cells + 2 uM doxorubicin), the differential viability (reversal) was 35.4% (inactive). In addition, the inhibition in assay [6] was -6.32% (inactive); in assay [7], -12.8% (inactive).
As for `CCOC(=O)c1c(C)[nH]c(C(=O)COC(=O)c2ccc(F)c(S(=O)(=O)N3CCOCC3)c2)c1C`, the viability in assay [1] is 88.5%; in assay [3] it was 88.5% (inactive); in assay [4], 62.4% (inactive); in assay [5] (setting [8]) it was 52.5%; in assay [5] (setting [9]), 63.9%. Besides, the Her2 level in assay [2] is 79.5% (inactive). Moreover, the differential viability (reversal) in assay [5] (H69AR cells + 2 uM doxorubicin) is 11.4% (inactive). The inhibition in assay [6] is -5.47% (inactive); in assay [7] it was -1.97% (inactive).
Take `CCSc1nnc(NC(=O)c2ccccn2)s1`: the viability in assay [1] is 92%; in assay [3], 92% (inactive); in assay [4], 18.4% (active); in assay [5] (setting [8]), 34.8%; in assay [5] (setting [9]), 20.8%. For the same compound, in assay [2], the Her2 level is 80.5% (inactive). In addition, the differential viability (reversal) in assay [5] (H69AR cells + 2 uM doxorubicin) was -14% (inactive). The inhibition in assay [6] was 4.03% (inactive); in assay [7] it was 9.21% (inactive).
On to `COc1ccc(OCC(=O)N2CCN(C(=O)COc3ccc(Br)cc3)CC2)cc1`, for which the viability in assay [1] was 84.5%; in assay [3] it was 84.5% (inactive); in assay [4] it was 81.3% (inactive); in assay [5] (setting [8]) it was 40.4%; in assay [5] (setting [9]), 47.6%. For the same compound, the Her2 level in assay [2] is 95.5% (inactive). In addition, the differential viability (reversal) in assay [5] (H69AR cells + 2 uM doxorubicin) was 7.19% (inactive). Besides, the inhibition was -2.67% (inactive) in assay [6] and 3.71% (inactive) in assay [7].
In the case of `COc1ccc(-c2noc(CCC(=O)NCCCN3CCC(Cc4ccccc4)CC3)n2)cc1`, the viability was 87.5% in assay [1]; 87.5% (inactive) in assay [3]; 33.1% (inactive) in assay [4]; 64.4% in assay [5] (setting [8]); 63% in assay [5] (setting [9]). Besides, the Her2 level in assay [2] was 77% (inactive). For the same compound, in assay [5] (H69AR cells + 2 uM doxorubicin), the differential viability (reversal) was -1.48% (inactive). For the same compound, the results for the inhibition in assay [6] and in assay [7] were 1.05% (inactive) and -6% (inactive), respectively.
With `Cc1ccc(C)c(S(=O)(=O)C(C#N)c2nc3ccccc3nc2N2CC(C)OC(C)C2)c1` (centres undefined), the viability was 91% in assay [1]; 91% (inactive) in assay [3]; 52.2% (inactive) in assay [4]; 70.7% in assay [5] (setting [8]); 60.4% in assay [5] (setting [9]). Further, the Her2 level in assay [2] is 77% (inactive). The differential viability (reversal) in assay [5] (H69AR cells + 2 uM doxorubicin) is -10.3% (inactive). In addition, the figures for the inhibition in assay [6] and in assay [7] were 0.52% (inactive) and 16.7% (inactive), respectively.
For the compound `CCC(Sc1nc2n[nH]c(C)c2c(=N)n1-c1cc(Cl)ccc1C)C(=O)N1CCOCC1` (centres undefined), the viability is 92.5% in assay [1]; 92.5% (inactive) in assay [3]; 71.2% (inactive) in assay [4]; 17% in assay [5] (setting [8]); 46.3% in assay [5] (setting [9]). The Her2 level in assay [2] was 96% (inactive). In addition, in assay [5] (H69AR cells + 2 uM doxorubicin), the differential viability (reversal) is 29.3% (inactive). Moreover, the inhibition in assay [6] was 2.37% (inactive); in assay [7] it was -10% (inactive).
